Assay results as given in PMC4336329 (PLoS ONE, 2015).
Out of some 310,000 compounds screened, about 14,000 (4.5%) showed an effect of 50% or more. Effects have a minus sign here. What follows is part of a selection rich in strong results, with near analogues and random picks from the rest.

Target: human ether-à-go-go-related gene (hERG) potassium channel (human, UniProt Q12809)
Assay: primary screen, population patch clamp on CHO cells stably expressing hERG; higher = less effect of the substance
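Note: peak tail current of the secondary pulse compared with the same well before compound.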

Sequence of human ether-à-go-go-related gene (hERG) potassium channel (Q12809 whole entry, looked up): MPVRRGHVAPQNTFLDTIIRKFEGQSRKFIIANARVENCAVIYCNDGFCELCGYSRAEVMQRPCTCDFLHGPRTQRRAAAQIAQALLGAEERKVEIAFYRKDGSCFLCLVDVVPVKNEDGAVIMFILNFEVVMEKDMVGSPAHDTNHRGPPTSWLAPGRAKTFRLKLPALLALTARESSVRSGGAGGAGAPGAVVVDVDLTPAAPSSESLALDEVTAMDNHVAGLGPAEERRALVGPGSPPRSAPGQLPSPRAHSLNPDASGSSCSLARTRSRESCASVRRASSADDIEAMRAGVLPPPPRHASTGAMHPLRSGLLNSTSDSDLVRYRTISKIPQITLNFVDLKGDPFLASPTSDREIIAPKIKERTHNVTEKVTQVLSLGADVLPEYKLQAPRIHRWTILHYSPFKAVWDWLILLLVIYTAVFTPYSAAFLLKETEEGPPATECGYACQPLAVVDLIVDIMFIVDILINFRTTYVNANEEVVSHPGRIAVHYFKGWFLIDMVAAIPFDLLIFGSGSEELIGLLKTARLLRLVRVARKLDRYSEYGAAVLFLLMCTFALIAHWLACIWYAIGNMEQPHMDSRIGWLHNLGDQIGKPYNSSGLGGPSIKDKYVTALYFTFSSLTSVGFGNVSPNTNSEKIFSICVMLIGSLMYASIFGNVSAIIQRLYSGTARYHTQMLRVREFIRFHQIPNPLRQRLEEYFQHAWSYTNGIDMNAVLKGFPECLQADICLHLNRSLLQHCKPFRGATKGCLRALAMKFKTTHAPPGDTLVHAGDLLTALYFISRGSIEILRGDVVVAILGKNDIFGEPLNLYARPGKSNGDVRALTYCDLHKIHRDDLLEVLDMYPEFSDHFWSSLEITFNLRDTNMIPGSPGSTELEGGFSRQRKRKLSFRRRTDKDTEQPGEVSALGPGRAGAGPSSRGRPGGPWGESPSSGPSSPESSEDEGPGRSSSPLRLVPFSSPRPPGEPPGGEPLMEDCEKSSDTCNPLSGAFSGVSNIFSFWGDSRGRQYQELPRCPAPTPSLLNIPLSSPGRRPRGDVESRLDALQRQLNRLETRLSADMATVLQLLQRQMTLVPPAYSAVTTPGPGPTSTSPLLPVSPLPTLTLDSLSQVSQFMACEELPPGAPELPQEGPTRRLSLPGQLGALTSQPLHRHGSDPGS

SMILES	hERG current change (%, negative = inhibition) at 10uM
CCOC(=O)c1c(C)c(C(=O)NCCN2CCOCC2)c(C)n1C	15.1%
O=C(NCc1ccc2c(c1)OCO2)c1cnc2ccccn2c1=O	-6.29%
CCOC(=O)C1(Cc2ccccc2)CCN(Cc2cnn(CC)c2)CC1	-21.2%
O=C(NCc1ccccc1F)c1cccc(S(=O)(=O)N2CCCCCC2)c1	7.87%
O=C(NCCCN1CCCC1)[C@H](CSCc1ccccc1)N1Cc2ccccc2C1=O	-56.8%
CCOc1cccc2sc(N(CCCN(C)C)C(=O)c3ccc(S(=O)(=O)N4CCc5ccccc5C4)cc3)nc12.Cl	13.7%
O=Cc1c(Sc2ccccc2)nc2ccccn2c1=O	-0.892%
CSCCC(C)N1CCC(Oc2ccc(C(=O)N3CCCC3)cc2)CC1 (centres unmarked)	-31.3%
O=C(Nc1ccccc1)/C(=C/c1ccc([N+](=O)[O-])cc1)NC(=O)c1ccccc1	8.2%
CCc1nc(NCCO)c(C#N)c2c1CCCC2	13.4%
Cn1cnnc1SCC(=O)NC1CCCN(Cc2ccc(Cl)cc2)C1 (centres unmarked)	-0.412%
CC(=O)c1cccc(OCc2cc(C(=O)NC3CCN(Cc4ccccc4)CC3)no2)c1	-62.9%
S=C(c1ccc(Br)cc1)N1CCN(Cc2ccccc2)CC1	-36.3%
COc1ccc(CCNC(=O)C23CN(Cc4ccccc4)CC2C(c2ccc([N+](=O)[O-])cc2)=NO3)cc1 (centres unmarked)	-74.8%
COc1ccc(F)c(CN(C)CC2CCCN(CCc3ccc(F)cc3)C2)c1 (centres unmarked)	-73.4%
Cc1ccc(SCc2[nH]nc3c2C(c2cccnc2)C(C#N)=C(N)O3)cc1 (centres unmarked)	-2.64%
Cc1cc(Cl)ccc1Oc1ncnc2oc(-c3ccccc3)cc12	-0.172%
COc1ccc(-n2nc(C(=O)NCC(=O)NCCN(C)C)c3ccccc3c2=O)cc1	10.7%
CC(NC(=O)COC(=O)Cc1ccsc1)C1CC2CCC1C2 (centres unmarked)	-12.1%
Cc1ccc(CN2[C@@H](CC(C)C)COCCS2(=O)=O)cc1	-2.46%
CC(=O)Nc1ccc(NC(=O)c2ccc(N(C)S(=O)(=O)c3ccc(C)cc3)cc2)cc1	6.8%
Cc1ccc2c(CC(=O)Nc3cccc(S(=O)(=O)N4CCOCC4)c3)coc2c1	-51.4%

SMILES	hERG current change (%, negative = inhibition) at 10uM
Cc1ccc(S(=O)(=O)Nc2c(NC3CCCCC3)c3ccccc3oc2=O)cc1	-33.9%
O=C(CSc1ncccn1)N1CCN(Cc2ccccc2)CC1	9.31%
CNC(=O)c1cc(S(=O)(=O)N(C)C)ccc1Cl	5.59%
CCc1nc(NCCN2CCOCC2)c2oc3ccccc3c2n1.Cl	-28.2%
CCCCn1c(NC(=O)c2ccc(F)cc2)c(C#N)c2nc3ccccc3nc21	6.88%
COC(=O)c1cc2oc(C)cc2n1CC(=O)N(C)c1ccccc1	5.36%
O=C(Nc1ccc(F)c(F)c1)C1CCN(S(=O)(=O)c2cccs2)CC1	-53.7%
O=C(NC(=S)Nc1ccc(N2CCOCC2)cc1)c1cncc(Br)c1	19.5%
Cc1cccn2c(=O)c3cc(C(=O)NC4CCCCC4C)n(C)c3nc12 (centres unmarked)	13.7%
Cc1c(CC(=O)N2CCN(C(=O)C3COc4ccccc4O3)CC2)c(=O)oc2cc(O)cc(O)c12 (centres unmarked)	24.8%
CN(c1ccc(C(=O)NCc2ccc3c(c2)OCO3)cc1)S(=O)(=O)c1ccccc1	-4.02%
CC(C)(C)NC(=O)Cn1c(SCC(=O)NCc2cccs2)nc2ccccc21	6.18%
Cn1c(COc2ccccc2O)[n+](C)c2ccccc21.[Br-]	15.8%
CCOc1ccc(CN2CCN(Cc3cc4ccccc4o3)CC2CCO)cc1 (centres unmarked)	-80.4%
COc1ccccc1C(=O)Nc1ccccc1C(=O)NC1CCCCC1	-1.19%
Cc1csc(NC(=O)c2ccc(C)c([N+](=O)[O-])c2)n1	-41.6%
O=C(c1cccc(OC2CCN(Cc3cc(F)cc(F)c3)CC2)c1)N1CCCC1	-34.9%
O=C(NCC1OCCc2ccccc21)c1ccc(NC(=O)c2cccc(Br)c2)cc1 (centres unmarked)	2.42%
CCOC(=O)CC(=O)CSc1ccc2nnc(-c3ccccc3)n2n1	-71.7%
O=C(COC(=O)c1ccc(S(=O)(=O)N2CCOCC2)cc1)NCc1cccs1	2.5%
Fc1ccc(Cn2nnnc2C(c2ccc(Cl)cc2)N2CC=C(c3ccc(F)cc3)CC2)cc1 (centres unmarked)	10.1%
O=C(CN1CCN(S(=O)(=O)c2ccc(F)cc2)CC1)NCc1cccs1	-32.1%

SMILES	hERG current change (%, negative = inhibition) at 10uM
Cc1cnc(C)c(N2CCN(C(=O)C3CCC(=O)N(CCc4cccc(F)c4)C3)CC2)n1 (centres unmarked)	-53.9%
Fc1ccc(N/N=C/c2ccncc2)c(F)c1	-9.23%
CCOC(=O)C1(CCOc2ccccc2)CCN(Cc2ccccc2O)CC1	-30.8%
Clc1ccc2nc(C3CCN(Cc4ccccc4)CC3)[nH]c2c1	-73.4%
N/C(=N\OC(=O)c1ccc([N+](=O)[O-])cc1)c1cccnc1	-10.7%
COc1ccccc1N1CCN(C(=O)CCc2nnc3ccc(N4CCC(C)CC4)nn23)CC1	-33.5%
O=C(NCc1cccc(C(F)(F)F)c1)c1ccc(=O)[nH]c1	22.5%
Cc1cccc(C)c1NC(=O)C1(N(Cc2ccco2)C(=O)c2ccccn2)CCCC1	5.95%
Nc1nc2ccc([N+](=O)[O-])cc2[nH]1	20.6%
O=C(CN1C(=O)C2CC=CCC2C1=O)N1CCN(c2ccc([N+](=O)[O-])cc2)CC1 (centres unmarked)	-71.6%
CCOC(=O)c1ccc(NCc2ccncc2)cc1	-1.66%
COc1cccc(-c2nc(C(=O)NCCCN3CCOCC3)cc3c2[nH]c2ccccc23)c1	-65.3%
CCC(=O)Nc1nc2ccc(NC(=O)c3cc(OC)c(OC)c(OC)c3)cc2s1	-9.76%
CCOCCCNC(=S)N1C2CCC1CC(NC(=O)Nc1ccc(C(=O)OCC)cc1)C2 (centres unmarked)	13.7%
COc1ccc(CNCCC(c2ccc(OC(C)C)cc2)C(C)C)cc1OC (centres unmarked)	-74.5%
CCOC(=O)c1ccc(NC(=O)NC2CC3CCC(C2)N3Cc2nnnn2Cc2ccco2)cc1 (centres unmarked)	-21.1%
N=C1/C(=C/c2coc3ccccc3c2=O)C(=O)N=C2SC(c3ccco3)=NN12	12.8%
c1coc(CNc2nc3ccccc3s2)c1	11.1%
Cc1ccc(S(=O)(=O)Nc2ccc(C(=O)NCc3ccccn3)cc2)cc1	-7.17%
Cc1cc(C)c(S(=O)(=O)N2CCN(C(=O)c3ccc(-n4cncn4)c([N+](=O)[O-])c3)CC2)c(C)c1	-62.5%
O=Cc1ccnc(-c2ccc(OC(=O)c3ccco3)cc2)n1	7.26%
CC(C)CN1CCC(=O)N([C@H](COc2ccccc2)Cc2ccccc2)CC1	-71.7%

SMILES	hERG current change (%, negative = inhibition) at 10uM
COC(=O)c1nc(N)sc1-c1ccc(OC)cc1	10.3%
COc1ccc(Cn2c(-c3ccc(Br)cc3)c[n+]3ccccc23)cc1.[Br-]	-8.08%
Cc1ccc(S(=O)(=O)Nc2cccc(C(=O)NCCN3CCOCC3)c2)cc1F	-1.9%
COc1ccccc1C(C#N)c1cccc(Cl)n1 (centres unmarked)	0.219%
CC(C)CCNC(=O)C12CN(Cc3ccccc3)CC1C(c1ccc([N+](=O)[O-])cc1)=NO2 (centres unmarked)	-53.1%
CCOC(=O)c1[nH]c2ccccc2c1NC(=O)C1CCCC1	3.28%
Cc1cc2cc3c(cc2nc1SCC(=O)N1CCOCC1)OCO3	2.58%
CCC(OCC(O)CN1CCCCC1)c1ccccc1.Cl (centres unmarked)	16.9%
COc1ccc(F)cc1S(=O)(=O)NCC(c1ccc2c(c1)OCO2)N1CCN(C)CC1 (centres unmarked)	-45.6%
Cc1ccc(CN=c2c([N+](=O)[O-])nn(-c3cccc(C)c3)n2O)cc1	-32.7%
Cc1cc(CCCCCCCCc2cc(C)cc(=O)o2)oc(=O)c1	-2.63%
Cc1cc(C)c(S(=O)(=O)N2CCN(C(=O)c3ccc4c(c3)OCO4)CC2)c(C)c1	-31.4%
C/C=C(\C)C(=O)NCCN1C2=NC[C@@H](Cc3ccccc3)N2C[C@H]1Cc1ccc(O)cc1	12.8%
Cc1ccc(C(OCC(O)CNCc2ccc(F)cc2)c2ccccc2)cc1.O=C(O)C(=O)O (centres unmarked)	-75.7%
CCOC(=O)c1c(NC(=O)c2cccs2)sc(C(=O)N(C)C)c1C	-10.9%
O=C(Cc1ccccc1)Nc1cccc(N2C(=O)C=CC2=O)c1	-4.45%
CCOc1cc(C(=O)N2CCc3cc(OC)c(OC)cc3C2)ccc1OC(F)F	-35.7%
C/C=C(\C)C(=O)NCCN1C2=NC[C@H](Cc3ccccc3)N2C[C@H]1Cc1ccc(O)cc1	1.99%
O=C(c1nc2ccccn2c1CNCC1OCCc2ccccc21)N1CCOCC1 (centres unmarked)	-0.852%
Cl.c1ccc(-c2csc(=Nc3cccnc3)n2CC2CCCO2)cc1 (centres unmarked)	-31.4%
